The values below come from PubChem BioAssay.

Assay [1] can be described thus: compounds binding Alexa647 anti-His antibody – biochemical, small-molecule microarray, 635 nm fluorescence, artefact control for SMM control protein annotation, primary screen (AID 1128).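 Note: score merges feature fluorescence with signal-to-noise for each printed compound spot.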 The following applies: higher = more signal.
For assay [2], the system named is Human papillomavirus type 1a E7 protein (residues 1-88). In words: HPV1a E7 small-molecule binders, primary screen, biochemical, small-molecule microarray, residues 1-88, 635 nm (AID 1129). The following applies: small-molecule microarray binding, fluorescence 635 nm; higher = more signal.
The target in assay [3] is Focal adhesion kinase 1 (Homo sapiens) (UniProt Q05397). In words: PTK2 protein binding on printed compound slides – biochemical, small-molecule microarray, 635/667 nm fluorescence, BSA, DTT, primary screen (AID 1130).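 Note: composite of spot emission at 667 nm and signal to noise over triplicate slides.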 The following applies: 635 nm fluorescence, higher = more signal.
Sequence of Focal adhesion kinase 1 (Homo sapiens) (Q05397 whole entry, looked up): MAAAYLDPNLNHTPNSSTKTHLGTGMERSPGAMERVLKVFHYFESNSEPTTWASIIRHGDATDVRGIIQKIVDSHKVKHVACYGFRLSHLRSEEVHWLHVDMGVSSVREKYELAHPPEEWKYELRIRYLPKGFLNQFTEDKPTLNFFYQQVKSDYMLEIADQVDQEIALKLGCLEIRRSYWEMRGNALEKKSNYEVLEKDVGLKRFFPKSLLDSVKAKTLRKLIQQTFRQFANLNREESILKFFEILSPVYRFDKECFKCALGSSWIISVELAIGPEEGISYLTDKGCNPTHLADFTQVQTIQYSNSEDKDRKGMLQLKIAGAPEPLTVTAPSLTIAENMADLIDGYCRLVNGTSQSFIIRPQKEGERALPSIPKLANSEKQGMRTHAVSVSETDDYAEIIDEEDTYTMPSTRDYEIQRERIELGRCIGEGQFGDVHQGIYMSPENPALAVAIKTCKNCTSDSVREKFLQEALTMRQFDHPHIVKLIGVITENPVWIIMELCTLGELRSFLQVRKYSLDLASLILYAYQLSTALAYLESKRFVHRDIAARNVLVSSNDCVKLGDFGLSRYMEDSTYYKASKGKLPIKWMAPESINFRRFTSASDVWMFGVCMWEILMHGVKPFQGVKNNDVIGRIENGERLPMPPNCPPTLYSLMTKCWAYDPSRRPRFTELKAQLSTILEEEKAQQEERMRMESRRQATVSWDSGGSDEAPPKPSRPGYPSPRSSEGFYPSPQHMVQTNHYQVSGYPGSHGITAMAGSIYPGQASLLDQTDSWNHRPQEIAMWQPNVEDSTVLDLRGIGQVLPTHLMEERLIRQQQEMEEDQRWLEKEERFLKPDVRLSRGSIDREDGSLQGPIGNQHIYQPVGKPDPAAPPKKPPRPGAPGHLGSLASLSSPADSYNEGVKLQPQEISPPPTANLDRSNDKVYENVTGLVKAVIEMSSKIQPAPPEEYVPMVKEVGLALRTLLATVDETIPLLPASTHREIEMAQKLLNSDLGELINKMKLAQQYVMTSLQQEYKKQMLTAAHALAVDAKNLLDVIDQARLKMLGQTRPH
Assay [4] concerns Fibrinogen (Alexa647-labelled). In words: Alexa647-fibrinogen binding to printed small molecules – biochemical, small-molecule microarray, 635/667 nm fluorescence, artefact control for SMM control-protein annotation, profiling panel (AID 1131).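 Note: z-score merges 667 nm fluorescence with per-spot signal-to-noise over triplicate slides.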 The note with it: fibrinogen-A647 binding fluorescence, higher = more signal.
In assay [5] the target is Follistatin (Homo sapiens) (UniProt P19883). Description: FST protein binding to printed compounds – biochemical, small-molecule microarray, 635/667 nm fluorescence, primary screen (AID 1132). The note with it: 635 nm fluorescence, higher = more signal.
Sequence of Follistatin (Homo sapiens) (P19883 whole entry, looked up): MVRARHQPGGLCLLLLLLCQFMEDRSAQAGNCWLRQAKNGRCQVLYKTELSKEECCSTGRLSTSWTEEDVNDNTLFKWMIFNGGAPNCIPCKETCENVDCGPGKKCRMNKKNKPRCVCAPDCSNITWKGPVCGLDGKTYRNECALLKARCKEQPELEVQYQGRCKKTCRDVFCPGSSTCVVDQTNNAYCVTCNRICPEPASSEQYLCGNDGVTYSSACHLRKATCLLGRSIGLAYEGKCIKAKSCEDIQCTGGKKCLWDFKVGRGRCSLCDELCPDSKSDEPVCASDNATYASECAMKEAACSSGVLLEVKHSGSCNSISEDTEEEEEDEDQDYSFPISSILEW
Assay [6] deals with Fibroblast growth factor 2 (Homo sapiens) (UniProt P09038). In words: basic fibroblast growth factor binding to printed compounds – biochemical, small-molecule microarray, 635/667 nm fluorescence, primary screen (AID 1133). The following applies: FGF2, fluorescence 635/667, higher = more signal.
Sequence of Fibroblast growth factor 2 (Homo sapiens) (P09038 whole entry, looked up): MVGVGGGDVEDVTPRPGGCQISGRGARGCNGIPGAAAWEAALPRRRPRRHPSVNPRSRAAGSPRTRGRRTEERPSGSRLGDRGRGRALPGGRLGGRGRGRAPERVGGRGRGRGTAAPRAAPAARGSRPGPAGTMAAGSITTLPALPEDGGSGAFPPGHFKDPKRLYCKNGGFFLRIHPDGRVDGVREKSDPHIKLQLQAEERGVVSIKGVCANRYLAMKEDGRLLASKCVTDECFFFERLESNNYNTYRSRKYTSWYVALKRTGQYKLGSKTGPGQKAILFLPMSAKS
The nature of assay [7]: JC-1 mitochondrial potential readout, lung cancer cells – cell-based, A549, JC-1 fluorescence, basal, 24 h, 100 nL, profiling panel (AID 1138).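 Note: A549 lung adenocarcinoma cells under basal conditions with no added stimulus; test concentration not given here.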 The following applies: higher = more signal.
In assay [8] the test system is Lefty1. Description: Lefty1 protein binding to printed compounds – biochemical, small-molecule microarray, 635/667 nm fluorescence, primary screen (AID 1139). The note with it: fluorescence 635/667, higher = more signal.
The subject of assay [9] is wheat germ agglutinin (Triticum aestivum), Alexa647-labelled. In words: Alexa647-WGA lectin binding to printed small molecules – biochemical, small-molecule microarray, 635/667 nm fluorescence, artefact control for SMM control-protein annotation, profiling panel (AID 1140).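 Note: score merges 667 nm feature emission with signal to noise over triplicate slides.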 The following applies: WGA-A647 binding, 635 nm fluorescence, higher = more signal.
Assay [10] has as its target Luciferin 4-monooxygenase (Photinus pyralis) (UniProt P08659). In words: inhibition of purified Photinus pyralis luciferase – biochemical, luminescence, purified enzyme, 2006 set, primary screen (AID 1141).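 Note: cell-free assay with purified firefly luciferase at 100 ng per well in PBS; test concentration not given here.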 The following applies: purified firefly luciferase, SteadyGlo luminescence, 30 min; higher = more signal, called active from +8 up or from −8 down.
Assay [11] has as its system Wnt5a (protein binding on small-molecule microarray). In words: small molecules binding Wnt5a protein – biophysical, small-molecule microarray, 635/667 nm fluorescence, primary screen (AID 1142).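 Note: fluorescence read at 667 nm with signal to noise per printed feature.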 The note with it: 635 nm fluorescence, higher = more signal.
Assay [12] is described as follows: ATP-based viability of Huh7 replicon cells – cell-based, CellTiter-Glo luminescence, basal, 48 h, cytotoxicity control for HCV replication inhibitor project, primary screen (AID 1143).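 Note: Huh7 hepatoma cells carrying a hepatitis C replication reporter with no stimulus; test concentration not given here.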 The following applies: higher = more signal, called active from +8 up or from −8 down.
A short description of assay [13]: Pseudomonas biofilm growth suppression – PAO1 strain, BacTiter-Glo luminescence, LB-PBS, primary screen (AID 1144). The note with it: P. aeruginosa PAO1 biofilm, 12 h, higher = more signal.
Assay [14] in a line: basal CRE-LacZ reporter activity in PC12 – cell-based, unstimulated, primary screen (AID 1145). The following applies: no forskolin, luminescence, 4.5 h, higher = more signal, called active from +8 up or from −8 down.
Assay [15] in a line: forskolin-driven CRE-LacZ activity in PC12 – cell-based, CRE-LacZ reporter, forskolin-stimulated, primary screen (AID 1146).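 Note: PC12 cells with 6xCRE LacZ reporter stimulated by forskolin 10 µM; beta-galactosidase reporter signal reflecting CREB driven transcription.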 The note with it: luminescence, 4.5 h, higher = more signal, called active from +8 up or from −8 down.
Assay [16] concerns the target Streptavidin (Streptomyces avidinii) (UniProt P22629). In words: compounds binding control protein streptavidin – biophysical, small-molecule microarray, 635/667 nm fluorescence, artefact control for SMM compound annotation, primary screen (AID 1147).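 Note: signal reflects streptavidin binding to arrayed compounds as a control protein.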 The following applies: higher = more signal.
The nature of assay [17]: probe aInhba binding on compound microarray – biochemical, small-molecule microarray, 635/667 nm fluorescence, primary screen (AID 1148).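 Note: score merges 667nm spot fluorescence with signal-to-noise for antibody binding to printed compounds.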 The note with it: higher = more signal.
Assay [18] addresses Torsin-1A (Homo sapiens) (UniProt O14656). Description: TOR1A wild-type binding on microarray – cell lysate, small-molecule microarray, lysate, 635/667 nm, primary screen (AID 1149). The following applies: COS7 hTOR1A-WT lysate, 635 nm fluorescence, higher = more signal.
For assay [19] the target is unchanged. In words: torsin A mutant lysate binding on microarrays – cell lysate, small-molecule microarray, COS7 lysate, 635/667 nm fluorescence, primary screen (AID 1150).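 Note: score pools 667 nm emission and signal to noise measuring lysate protein binding.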 The following applies: COS7 hTOR1A mutant lysate, 635 nm fluorescence, higher = more signal.
Assay [20] has as its system Sonic hedgehog protein (Shh). In words: Sonic hedgehog microarray binding compounds – biochemical, small-molecule microarray, 635/667 nm fluorescence, primary screen (AID 1151).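 Note: Shh protein binding to compounds spotted on small-molecule microarray slides; score combines spot fluorescence intensity with signal-to-noise across triplicate slides.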 The note with it: 635 nm fluorescence, higher = more signal.

Active and inactive are the calls of the source. Unless noted, the rule behind the calls is not given here.

Sequence of Luciferin 4-monooxygenase (Photinus pyralis) (P08659 whole entry, looked up): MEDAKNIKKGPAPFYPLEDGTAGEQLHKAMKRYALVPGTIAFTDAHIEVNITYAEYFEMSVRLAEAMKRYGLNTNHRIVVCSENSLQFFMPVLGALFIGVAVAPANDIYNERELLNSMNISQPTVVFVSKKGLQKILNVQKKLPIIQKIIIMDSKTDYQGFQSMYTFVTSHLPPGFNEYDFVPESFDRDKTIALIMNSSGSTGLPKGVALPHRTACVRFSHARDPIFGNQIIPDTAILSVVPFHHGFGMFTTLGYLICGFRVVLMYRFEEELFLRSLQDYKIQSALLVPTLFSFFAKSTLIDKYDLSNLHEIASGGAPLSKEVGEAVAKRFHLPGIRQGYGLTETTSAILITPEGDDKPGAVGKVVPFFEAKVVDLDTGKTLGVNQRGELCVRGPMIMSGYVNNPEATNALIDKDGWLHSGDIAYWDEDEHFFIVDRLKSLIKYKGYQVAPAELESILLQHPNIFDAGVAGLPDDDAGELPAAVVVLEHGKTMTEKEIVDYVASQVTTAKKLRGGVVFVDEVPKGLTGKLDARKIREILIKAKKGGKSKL
Sequence of Torsin-1A (Homo sapiens) (O14656 whole entry, looked up): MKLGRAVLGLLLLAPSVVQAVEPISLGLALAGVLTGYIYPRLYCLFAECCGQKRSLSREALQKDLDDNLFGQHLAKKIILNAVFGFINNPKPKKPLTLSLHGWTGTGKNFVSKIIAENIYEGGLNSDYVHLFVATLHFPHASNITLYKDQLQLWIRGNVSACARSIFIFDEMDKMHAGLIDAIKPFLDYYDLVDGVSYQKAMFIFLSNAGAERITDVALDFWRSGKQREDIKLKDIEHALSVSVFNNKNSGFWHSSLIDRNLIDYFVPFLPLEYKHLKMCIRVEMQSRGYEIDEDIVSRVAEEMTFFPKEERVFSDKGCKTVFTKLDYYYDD
Sequence of Streptavidin (Streptomyces avidinii) (P22629 whole entry, looked up): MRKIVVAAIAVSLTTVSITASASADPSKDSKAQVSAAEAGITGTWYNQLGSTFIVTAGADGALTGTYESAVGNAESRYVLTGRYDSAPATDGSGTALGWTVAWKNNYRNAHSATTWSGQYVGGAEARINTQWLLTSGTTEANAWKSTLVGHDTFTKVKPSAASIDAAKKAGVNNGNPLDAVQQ

In the case of `COc1ccc([Si](C)(C)[C@H]2[C@H](CCO)O[C@@]3(C(=O)N(C)c4c(Br)cc(C)cc43)[C@@H]2C)cc1`, the composite z-score in assay [1] was determined as 0.494; in assay [2] it was 0.969; in assay [3], 0.295; in [4] it was 0.15; in assay [5], 0.675; in assay [6] it was 0.425. In addition, the composite z-score was 0.486 in assay [8]; 0.773 in assay [9]; -0.0092 in [11]; 0.0036 in assay [16]; -0.0523 in [17]; 1.15 in [18]. Further, the composite z-score in [19] came out at 0.105; in assay [20], 1.29. For the same compound, the z-score was -1.69 in assay [7]; 0.481 (inactive) in assay [10]; -8.05 (active) in assay [12]; -1 (inactive) in [13]; 15.2 (active) in [14]; -3.2 (inactive) in assay [15].

As for `Cc1ccc(C(C)CC(O)C2C=CC3C(=O)N(c4ccccc4)C(=O)C3N2Nc2ccc([N+](=O)[O-])cc2)o1` (stereo not given), the composite z-score in [1] is 0.484; in assay [2] it was 1.23; in assay [3], 0.772; in [4], 0.904; in [5], 1.06; in assay [6], 0.232. Moreover, the composite z-score in assay [8] was -0.0023; in assay [9], 0.646; in [11] it was 0.354; in assay [16], 1.71; in assay [17], -0.0131; in assay [18], -0.344. The composite z-score in [19] was found to be 0.222; in assay [20], 0.442. The z-score is -0.828 in assay [7]; 1.45 (inactive) in [10]; -0.344 (inactive) in assay [12]; -0.99 (inactive) in [13]; 0.136 (inactive) in assay [14]; 0.812 (inactive) in assay [15].

For `C[C@@]1([C@@H](NC(=O)c2ccccc2)c2ccc(-c3ccccc3)cc2)C[C@H]1C1CCCCC1`, the composite z-score was -1.28 in assay [1]; -0.202 in assay [2]; 0.327 in [3]; -0.695 in assay [4]; -0.548 in [5]; -1 in [6]. Besides, the composite z-score in [8] is -0.848; in assay [9], 0.519; in [11] it was 0.367; in assay [16] it was 1.1; in assay [17] it was 0.333; in [18], 0.0627. In addition, the values for the composite z-score in [19] and in [20] were -0.0293 and -1.1, respectively. Also, the z-score in assay [7] is -0.507; in [10] it was 1.32 (inactive); in [12], 0.147 (inactive); in [13] it was -0.232 (inactive); in assay [14] it was 0.201 (inactive); in assay [15] it was 0.957 (inactive).

For `CCCC#C[Si](O[C@H](CC)c1cn([C@H](CO)Cc2ccccc2)nn1)(C(C)C)C(C)C`, the composite z-score amounted to 0.236 in assay [1]; 0.842 in [2]; 0.249 in assay [3]; 0.892 in assay [4]; 0.963 in assay [5]; 0.344 in [6]. In addition, the composite z-score was 0.41 in assay [8]; 0.0686 in assay [9]; 0.998 in assay [11]; 0.949 in assay [16]; -0.128 in assay [17]; 0.402 in assay [18]. Further, the composite z-score amounted to 0.511 in assay [19] and 0.482 in [20]. In addition, the z-score in assay [7] was 0.175; in assay [10], -0.453 (inactive); in assay [12] it was -0.727 (inactive); in assay [13] it was -0.259 (inactive); in [14] it was -0.388 (inactive); in [15] it was -0.0711 (inactive).

Consider `C=C(COC)/C(=C/C[C@H](OC(=O)c1ccncc1)c1ccc(OCCO)cc1)c1cnc2ccccc2c1`, for which the composite z-score is 1.96 in assay [1]; 1.2 in [2]; 0.111 in assay [3]; 0.967 in [4]; 1.38 in assay [5]; 1.02 in assay [6]. Besides, the composite z-score is 1.33 in [8]; 1.47 in [9]; 0.638 in [11]; 1.73 in assay [16]; -0.0087 in assay [17]; 1.27 in assay [18]. Further, the results for the composite z-score in [19] and in assay [20] were 0.953 and 2.11, respectively. In addition, the z-score was -0.0174 in [7]; -1.34 (inactive) in assay [10]; -0.593 (inactive) in [12]; 0.308 (inactive) in assay [13]; 6.73 (inactive) in assay [14]; -0.073 (inactive) in assay [15].
